CRE Fsk mod: modulators of forskolin-stimulated CRE signaling in CHO cells; CHO CRE-bla reporter (cAMP response element driving beta-lactamase), forskolin EC10, beta-lactamase ratio; Potency, µM (top dose mostly 38.2 µM), for inactives: at the highest dose activity change, negative = inhibition, most hits filed as activators; actives 2.5% (n = 71,000); active = well fitted activation curve with a large enough effect in the signal ratio, with a control signal flat, not every such curve was filed as active; inconclusive = small, poorly fitted or top-dose-only effect, or effect the other way, or a change in a side signal; the % refers to the signal ratio; note: % of control where 0% means no effect
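Forskolin analogue NKH 477 at EC10 stimulated CRE-driven beta-lactamase in CHO cells alongside compound dilution series. Beta-lactamase was measured with CCF4, excitation 405 nm, emission ratio 460/530 nm.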
ERK AVP block: vasopressin-driven ERK pathway inhibition; Potency, µM (series often up to 57.5 µM), without a hit: at the highest dose activity, negative = inhibition, actives largely listed as inhibitors; actives 0.99% (n = 72,000); HEK293-V1b, vasopressin-stimulated pERK AlphaScreen; AID 995; note: % is set by controls: 0 for no effect and ±100 for the full control effect; nearly all actives have a fitted effect of over 55% in size
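qHTS, compounds titrated on V1b-expressing HEK293 cells. Preincubation 30 min at 37C, vasopressin 25 nM for 5 min, lysis 10 min, bead incubation 5 hr at room temperature.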
TSHR agonist: agonists of human thyroid stimulating hormone receptor | P16473 | HEK293-CNG-TSHR cells (CNG channel as cAMP sensor), membrane potential dye, cAMP | Potency, µM (doses to about 57.1 µM), for inactives: top-dose activation, usual class: activators | actives 0.48% (n = 73,000) | AID 926; active = well fitted activation curve with a large enough effect in the main read-out, with a control signal flat, not every such curve was filed as active; inconclusive = small, poorly fitted or top-dose-only effect, or a change in a side signal; inactive = no such curve, though single readings can be large or run the other way; % of control where 0% means no effect;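 note: the control signal comes from parental cells without the receptor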
Target sequence (P16473 whole entry, looked up): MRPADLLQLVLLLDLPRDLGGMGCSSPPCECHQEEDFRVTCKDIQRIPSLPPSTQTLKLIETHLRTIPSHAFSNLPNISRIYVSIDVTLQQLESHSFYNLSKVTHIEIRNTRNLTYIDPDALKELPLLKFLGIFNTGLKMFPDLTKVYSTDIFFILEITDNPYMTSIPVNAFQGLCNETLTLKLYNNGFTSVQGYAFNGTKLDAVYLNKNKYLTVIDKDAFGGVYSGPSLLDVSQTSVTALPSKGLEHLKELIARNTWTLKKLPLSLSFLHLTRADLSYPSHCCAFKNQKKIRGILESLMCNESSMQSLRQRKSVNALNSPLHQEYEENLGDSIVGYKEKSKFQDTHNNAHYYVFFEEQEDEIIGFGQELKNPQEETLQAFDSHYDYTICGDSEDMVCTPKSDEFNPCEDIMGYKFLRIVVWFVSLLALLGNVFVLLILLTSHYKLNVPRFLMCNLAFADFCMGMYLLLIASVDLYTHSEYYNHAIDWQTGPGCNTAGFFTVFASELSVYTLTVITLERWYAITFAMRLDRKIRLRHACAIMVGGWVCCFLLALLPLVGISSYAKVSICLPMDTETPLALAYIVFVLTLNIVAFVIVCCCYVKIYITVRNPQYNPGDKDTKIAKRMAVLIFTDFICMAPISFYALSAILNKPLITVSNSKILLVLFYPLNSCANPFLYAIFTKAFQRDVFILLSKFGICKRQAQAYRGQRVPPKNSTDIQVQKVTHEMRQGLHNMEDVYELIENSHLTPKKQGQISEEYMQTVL
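HEK 293 cells stably expressing TSHR and a modified CNG channel, with CNG-only parental cells as counterscreen, were preloaded 60 min at room temperature with membrane potential dye containing 100 uM RO 20-1724. Compound exposure was 30 min, and depolarization was read as fluorescence at 590 nm.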
HEK293 cAMP ctrl: counter-screen for TSHR agonists: cAMP increase in parental HEK293; Potency, µM (highest dose often 57.1 µM), inactives show at the top dose activation, most hits filed as activators; actives 2.5% (n = 73,000); parental HEK293 CNG cAMP sensor, membrane potential fluorescence; note: % of control where 0% means no effect; nearly all actives have a fitted effect of over 55% in size
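Counterscreen for endogenous-receptor signalling: CNG-channel HEK 293 cells report cAMP rise by membrane depolarization. After 60 min dye equilibration with 100 uM RO 20-1724, compounds incubated 30 min before bottom-read fluorescence at 590 nm.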
* marks the source's active call; other numbers are inactive results; ? = inconclusive; · = not tested or not shown; [ ] = remark or other dose. An excerpt weighted towards active compounds, which were near 6% of everything screened. Unless noted, calls come from the whole dose curve; as a rule, active = well fitted curve in the direction sought with a large enough effect; inconclusive = small, poorly fitted or top-dose-only effect, or another doubt; inactive = no such curve, though single readings can be large; an effect the other way counts as inactive or inconclusive. Potency is the fitted concentration of half-maximal effect.

SMILES	CRE Fsk mod	ERK AVP block	TSHR agonist	HEK293 cAMP ctrl
N#CCCn1c(=O)c(-c2ccc(Cl)cc2)nc2cnc(Nc3ccccc3)nc21	?	-21%	-12%	6%
N#Cc1c(N2CCN(C(=O)c3ccco3)CC2)nc(-c2ccccc2)c2c1CCCC2	?	-28%	?	16µM*
CSCSC1=C(C#N)C(c2ccc(Cl)cc2)C(C(C)=O)=C(C)N1 (centres undefined)	-12%	7%	?	25µM*
COC(=O)[C@H](C)NC(=O)Nc1ccc(Oc2ccccc2)cc1	22%	25µM*	-3%	-2%
COc1ccc(COC(=O)N/N=C2/C[C@@H](O)[C@@H](O)[C@@H]3[C@@H]4C(=O)N(C(C)(C)C)C(=O)[C@H]4CC[C@@H]23)cc1	·	2%[11.5 µM]	5%[11.4 µM]	4%[11.4 µM]
CCOC(=O)C(C)Sc1nc2c(cnn2-c2ccc(C)cc2)c(=O)[nH]1 (centres undefined)	?	28%	7%	19%
COc1cc(-c2nnc3sc(-c4cccs4)nn23)cc(OC)c1OC	1.6µM*	-13%	12%	-4%
Cc1cc(N2CCCCC2)nc(SCc2ccc(C#N)cc2)n1	?	-7%	?	32µM*
COc1ccc(NC(=O)C=C(C)C)cc1Cl	17%	16%	8%	0%
CCCn1c(SCC(=O)Nc2ccc3c(c2)OCO3)nc2c1c(=O)n(C)c(=O)n2C	2.5µM*	?	-1%	15%
CC(/C(O)=C(\C#N)c1nc2ccccc2n1C)N1C(=O)c2ccccc2C1=O (centres undefined)	3%	-23%	1%	-2%
COc1ccccc1NC(=O)c1ccccc1SC	-2%	2%	·	18%
COC(=O)c1ccccc1NC(=O)COc1ccccc1	?	8%	?	32µM*
COc1ccc(OC)c(-c2cc(C(=O)Nc3c(C)nn(Cc4ccccc4C)c3C)no2)c1	3.2µM*	25%	4%	8%
C=CCn1c(=N)c(C(=O)NCCCOC)cc2c(=O)n3cccc(C)c3nc21	13µM*	?	-13%	2%
COc1ccc2[nH]c(O)c(NC(C)=O)c2c1	0.4µM*	?	20%	-8%
C[C@H](NC(=O)/C(C#N)=C/c1ccc(O)c(O)c1)c1ccccc1	?	10µM*	?	?
COC(=O)[C@@]1(Cc2ccccc2)[C@H]2c3cc(C(=O)N4CCCC4)n(Cc4ccccn4)c3C[C@H]2CN1C(=O)c1ccccc1	?	-3%	?	3.2µM*
CN1c2ccccc2-c2nc3ccccc3n2C1c1ccncc1 (centres undefined)	?	13%	?	?
COC(=O)[C@@]1(Cc2ccccc2)[C@H]2c3cc(C(=O)N4CCCC4)n(C)c3C[C@H]2CN1C(=O)c1ccccc1	-29%	-20%	?	?
CNC(=O)c1cc2c(=O)n3cccc(C)c3nc2n(C(C)C)c1=N	10µM*	-22%	-5%	-9%
O=C(c1ccncc1)N1CCC2(CCN(Cc3ccncc3)CC2)CC1	1%	2%	0%	11%
N[C@@H](Cc1cccc([N+](=O)[O-])c1)C(=O)O	2%[7.6 µM]	4%[11.5 µM]	-4%[11.4 µM]	5%[11.4 µM]
CCOC(=O)C1C(=O)NC(N2CCCCC2)=NC1c1ccccc1 (centres undefined)	8%	-3%	9%	2%
COC(=O)[C@H](Cc1ccccc1)NC(=O)C/C=C\[C@@H](C)[C@@H](CO)OC	·	1%[11.5 µM]	-3%[11.4 µM]	3%[11.4 µM]
SMILES	CRE Fsk mod	ERK AVP block	TSHR agonist	HEK293 cAMP ctrl
COc1cc(-c2nnc(SCC(=O)c3ccc(C)cc3)o2)cc(OC)c1OC	2.5µM*	0%	?	?
c1ccc2c(c1)CCN(c1nc3ccccc3n3cnnc13)C2	0.4µM*	-15%	14%	2%
C=CCSc1nc2c(c(=O)[nH]c(=O)n2C)n1Cc1ccc(C)cc1	2.5µM*	·	6%	-4%
Fc1ccc(Cn2nnc(-c3ccc(CN4CCOCC4)cc3)n2)cc1	-4%	-4%	10%	24%
COc1ccc(C(=O)N2CCC3(CCCN(c4ccncc4)C3)CC2)cc1	10%	?	?	13µM*
CCC(C)Sc1nc2c(c(=O)[nH]c(=O)n2C)n1Cc1ccc(Cl)cc1 (centres undefined)	7.9µM*	24%	·	23%
COc1cc(C)c(C(C)C)cc1S(=O)(=O)n1cnc(C)c1	13µM*	-14%	·	25%
OC[C@H]1NC[C@H](O)[C@@H](O)[C@H]1O	-12%	-2%	4%	-3%
CCCC/C=C/C(NC(=O)c1ccco1)c1ccccc1 (centres undefined)	-3%	11%	?	?
CCN(CC)C(=O)CSc1nnc(-n2nc(C)cc2C)c2ccccc12	-4%	2%	10%	2%
COc1ccc(-c2c3c(=O)n(C)c(=O)n(C)c3cn2C2CCCCC2)cc1	8%	16µM*	·	26%
O=c1c(-c2cc(F)cc(F)c2)nc2cnc(N3CCOCC3)nc2n1C1CC1	1µM*	18%	3%	18%
CN(Cc1ccco1)c1ncncc1-c1ccc2c(c1)OCO2	6%	?	25µM*	18%
NC(N)=NC(N)=Nc1ccc(C(=O)O)cc1	-6%[7.6 µM]	7%[11.5 µM]	21%[11.4 µM]	12%[11.4 µM]
COc1ccccc1Nc1nc(C)cc(=O)[nH]1	1%	10%	5%	0%
COc1ccccc1NC(=O)CN1CCC(n2c(C)nc3cc(F)ccc32)CC1	2µM*	?	15%	31%
CCCn1c(C)nc2c(N3CCC(N4CCN(C)CC4)CC3)nc(C)nc21	7%	-2%	1%	8%
O=C(c1cccc(F)c1)N1CCN(S(=O)(=O)c2ccccc2)CC1	?	20%	6%	4%
CCOc1cc(N2CCOCC2)c(OCC)cc1NC(=O)c1nc2nc(C)cc(C)n2n1	5µM*	-9%	-8%	-14%
Oc1cc2c(cc1O)[C@H](c1ccccc1)CNCC2	?	-19%	4%	9%
CC(C)=CCC/C(C)=C\COc1c2ccoc2cc2oc(=O)ccc12	·	75%	·	·
Oc1c(Cl)cc(CN(Cc2cc(Cl)c(O)c(Cl)c2)C2CCCCC2)cc1Cl	9%[7.6 µM]	9%[11.5 µM]	?	?
C[C@@]1(O)CCOC(=O)C1	-1%[17.1 µM]	-5%[25.7 µM]	-4%[25.6 µM]	8%[25.6 µM]
Cc1cccc(NC(=O)c2cc3ccccc3o2)c1	-8%	-30%	?	25µM*
COc1ccc2oc(-c3ccccc3)c(C(N)=O)c2c1	-3%	-10%	?	?
COc1ccc(-c2csc(N(CC3CCCO3)C(=O)c3cccs3)n2)cc1 (centres undefined)	9%	-7%	?	16µM*
COc1ccc(O[C@H]2C=C[C@@H](c3ccccc3)O[C@H]2CO/N=C\C[C@@H]2C=C[C@H](OC(C)=O)[C@H](COC(C)=O)O2)cc1	·	0%[11.5 µM]	23%[11.4 µM]	2%[11.4 µM]

Screening results deposited in PubChem BioAssay by National Center for Advancing Translational Sciences (NCATS).
